Screens from PubChem BioAssay.
OvCa metastasis: Primary qHTS assay for Inhibitors of ovarian cancer metastasis using an organotypic tumor microenvironment (TME) model. SKOV3ip1-GFP adhesion/invasion on 3D omental model, fluorescence. Potency, µM (doses to about 45.8 µM), inactives show at the top dose activity change, negative = inhibition, usual class: inhibitors. actives 0.1% (n = 46,000);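 also: potency is read from the fitted curve at half-maximal effect; plate controls were DMSO wells for no effect and tomatine positive control wells for full effect; nearly all actives have a fitted effect of over 65% in size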
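A 3D layer of primary human omental fibroblasts, mesothelial cells, fibronectin and collagen I, grown 48 hr, received SKOV3ip1-GFP cells in serum-free medium plus compounds at 0.36-46 umol/L. After 2 hr RT and 16 hr 37 C, fixed adherent GFP cells were counted; normalized to DMSO and tomatine.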
pS6 MEF inh: Acumen qHTS Assay for Inhibitors of the mTORC1 Signaling Pathway in MEF (Tsc2-/-, p53-/-) Cells: Sytravon. Tsc2-/- p53-/- MEF, phospho-rpS6 immunofluorescence/PI, 24 h. Potency, µM (titrated, usually from 38.3 µM), inactives show top-dose activity change, negative = inhibition, most hits filed as inhibitors. actives 0.78% (n = 44,000). AID 493208, 2011;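 also: potency is read from the fitted curve at half-maximal effect; plate controls were DMSO for no effect and rapamycin for full effect; nearly all actives have a fitted effect of over 50% in size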
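Readout is phospho-S6 Alexa 488 signal normalized to PI per well, reported as % active cells with thresholds set from rapamycin (7.5 nM) and DMSO controls. Cells: Tsc2-/-, p53-/- MEFs, 24 hrs compound at 37 C; PI cell number serves as viability.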
PMP22 txn: Cell-based coincidence reporter assay to measure PMP22 gene transcription in S16 Pmp22-F2sN cells - Primary screen | S16 Pmp22-F2sN Schwann cells, FLuc/NLuc coincidence luminescence, 24 h | Potency, µM (series often up to 57.5 µM), inactives show at the top dose activity change, negative = inhibition, actives largely listed as inhibitors | actives 2% (n = 43,000); active = clear falling dose curves in both reporters; inconclusive = both reporters move, but less clearly or upward; inactive = either reporter flat; the % is the NLuc reporter signal; also: potency is read from the fitted curve at half-maximal effect; % is scaled to controls: 0 for no effect and ±100 for the full control effect
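Transcriptional readout in edited S16(c9) cells: two luciferases reported from the Pmp22 locus, measured in turn after 24 h compound incubation.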
S16 viability: Cell viability qHTS assay in S16 Pmp22-F2sN cells | AID 1508642, 2021 | Potency, µM (doses to about 57.5 µM), without a hit: at the top dose activity change, negative = cytotoxicity, actives largely listed as cytotoxic | S16 Pmp22-F2sN Schwann cells viability, CellTiter-Glo, 24 h | actives 0.48% (n = 43,000); also: potency is read from the fitted curve at half-maximal effect; % is scaled to controls: 0 for no effect and ±100 for the full control effect; nearly all actives have a fitted effect of over 65% in size
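Viability was measured by CellTiter-Glo luminescence (15 min, room temperature). This followed 24 h at 37 °C of compound exposure (23 nL pin transfer) in S16 Pmp22-F2sN Schwann cells, 500-1,000 per well.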
NLuc saturating: Biochemical NLuc saturation counterscreen for small molecule modulators of PMP22 gene expression - Nano-Glo assay; shares compounds with PMP22 txn; Secreted NLuc enzyme (filtered S16 cell medium), Nano-Glo luminescence; Potency, µM (highest dose often 57.5 µM), for inactives: at the highest dose activity change, negative = inhibition, actives largely listed as inhibitors; actives 4% (n = 690); AID 1508638, 2021; also: potency is read from the fitted curve at half-maximal effect; % is scaled to controls: 0 for no effect and ±100 for the full control effect
NLuc Km ctr: Biochemical coelenterazine-based NLuc counterscreen for small molecule modulators of PMP22 gene expression - Km assay; shares compounds with PMP22 txn; secreted NLuc enzyme, coelenterazine luminescence, Km conditions; Potency, µM (highest dose often 57.5 µM), without a hit: at the highest dose activity change, negative = inhibition, usual class: inhibitors; actives 5% (n = 690); also: potency is read from the fitted curve at half-maximal effect; % is scaled to controls: 0 for no effect and ±100 for the full control effect
FLuc counter: Biochemical FLuc counterscreen for small molecule modulators of PMP22 gene expression; shares compounds with PMP22 txn; purified P. pyralis FLuc, luminescence, 10 min; Potency, µM (highest dose often 57.5 µM), for inactives: at the highest dose activity, negative = inhibition, hits mostly inhibitors; 690 tested, under 10 active; AID 1508640, 2021; also: % of control where 0% means no effect
Target sequence (P08659 whole entry, looked up): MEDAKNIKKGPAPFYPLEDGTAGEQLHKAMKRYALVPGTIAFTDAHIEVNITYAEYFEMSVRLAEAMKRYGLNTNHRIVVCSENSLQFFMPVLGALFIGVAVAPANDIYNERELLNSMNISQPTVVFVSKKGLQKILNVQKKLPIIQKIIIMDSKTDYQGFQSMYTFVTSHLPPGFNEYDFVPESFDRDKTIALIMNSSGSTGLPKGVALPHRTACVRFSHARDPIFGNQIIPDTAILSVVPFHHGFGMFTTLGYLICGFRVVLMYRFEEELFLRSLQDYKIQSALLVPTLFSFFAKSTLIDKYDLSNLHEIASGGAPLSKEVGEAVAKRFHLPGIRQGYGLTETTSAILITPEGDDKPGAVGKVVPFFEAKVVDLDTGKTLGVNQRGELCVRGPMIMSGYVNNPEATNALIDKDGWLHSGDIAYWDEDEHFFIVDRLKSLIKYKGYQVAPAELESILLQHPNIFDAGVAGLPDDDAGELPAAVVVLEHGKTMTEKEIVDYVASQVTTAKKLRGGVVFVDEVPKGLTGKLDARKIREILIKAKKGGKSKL
S16 F2sN tox cnf: Cell viability qHTS assay in S16 Pmp22-F2sN cells - Confirmatory screen. shares compounds with PMP22 txn. S16 Schwann cells viability, CellTiter-Glo ATP luminescence, 24 h. Potency, µM (top dose mostly 57.5 µM), for inactives: at the highest dose activity change, negative = viability loss, actives largely listed as cytotoxic. actives 7% (n = 690). AID 1508641, 2021; also: potency is read from the fitted curve at half-maximal effect; % is scaled to controls: 0 for no effect and ±100 for the full control effect
PMP22 txn conf: Cell-based coincidence reporter assay to measure PMP22 gene transcription in S16 Pmp22-F2sN cells - Confirmatory screen; shares compounds with PMP22 txn; S16 Schwann cells Pmp22-F2sN, dual luciferase, 24 h; actives 22% (n = 690); Potency, µM (series often up to 57.5 µM), for inactives: top-dose activity change, negative = inhibition, most hits filed as inhibitors; active = clear falling dose curves in both reporters; inconclusive = both reporters move, but less clearly or upward; inactive = either reporter flat; the % is the FLuc reporter signal; also: potency is read from the fitted curve at half-maximal effect
PMP22 prot conf: Cell-based HiBiT reporter assay to measure PMP22 protein expression in S16 Pmp22-HiBiT cells - Confirmatory screen; Potency, µM (top dose mostly 27.9 µM), inactives show at the top dose activity change, negative = inhibition, most hits filed as inhibitors; 95 tested, under 10 active; shares compounds with PMP22 txn; S16 Schwann cells Pmp22-HiBiT, luminescence, 48 h
Target sequence (P25094 whole entry, looked up): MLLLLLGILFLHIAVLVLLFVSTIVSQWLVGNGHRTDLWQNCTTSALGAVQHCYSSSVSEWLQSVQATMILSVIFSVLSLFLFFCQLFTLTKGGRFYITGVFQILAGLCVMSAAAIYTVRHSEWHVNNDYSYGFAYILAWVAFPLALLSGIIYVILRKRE
An asterisk follows results filed as active; i = inactive; ? = inconclusive; nt = no result shown. Hits are enriched below; roughly 2.6% of the tested compounds scored in any of these assays. Unless noted, calls follow the shape of the dose curve; as a rule, active = well fitted curve in the direction sought with a large enough effect; inconclusive = small, poorly fitted or top-dose-only effect, or another doubt; inactive = no such curve, though single readings can be large; an effect the other way counts as inactive or inconclusive.

SMILES	OvCa metastasis	pS6 MEF inh	PMP22 txn	S16 viability	NLuc saturating	NLuc Km ctr	FLuc counter	S16 F2sN tox cnf	PMP22 txn conf	others
Cc1cccc(-c2c3c(=O)n(C)c(=O)n(C)c3c3c(C)nc4ccccc4n23)c1	8%	-12%	13µM*	-25%	-7%	-15%	2%	4%	-53%
CCOc1ccc(NC(=O)NC(C)c2c(-n3cccc3)sc3c2CCN(CC)C3)cc1 (stereo not drawn)	i	-9%	15µM*	-19%	?	-20%	4%	-20%	-28%
CCc1ccc(OCC(=O)Nc2cc3oc4ccccc4c3cc2OC)cc1	i	1%	6.4µM*	4%	5%	2%	3%	-13%	18µM*	PMP22 prot conf=11%
Oc1ccc(C2CCN(c3ccnc4ccccc34)CC2)cc1O	19%	nt	nt	nt	nt	nt	nt	nt	nt
CCNC(=O)c1noc(-c2cc(C(C)C)c(O)cc2O)c1-c1ccc(CN2CCOCC2)cc1	35%	nt	nt	nt	nt	nt	nt	nt	nt
CCOCCCn1c(=N)c(C(=O)NC(C)c2ccccc2)cc2c(=O)n3cccc(C)c3nc21 (stereo not drawn)	25%	?	15µM*	?	-13%	8%	-1%	-2%	?
CCCc1cc(N2CCN(c3ccc(OC)cc3)CC2)n2cnnc2n1	-2%	-10%	?	?	nt	nt	nt	nt	nt
Cc1cccc(NC(=O)N2CCc3c(sc4c3CCCC4)C2c2ccc(F)cc2)c1 (stereo not drawn)	3%	8%	-14%	-22%	nt	nt	nt	nt	nt
Cc1ccc(C)c(N2CCN(C(=O)C3CCCN(S(=O)(=O)c4ccc5c(c4)oc(=O)n5C)C3)CC2)c1 (stereo not drawn)	i	5%	15µM*	-15%	-10%	5%	3%	-15%	?
CCOC(=O)c1sc2ccccc2c1S(=O)(=O)N1CCN(c2cccc(OC)c2)CC1	?	?	6.3µM*	?	-14%	-1%	6%	0%	-29%
Cc1ccc(-c2c3c(=O)n(C)c(=O)n(C)c3c3c(-c4cccc(C)c4)nc4ccccc4n23)cc1	-4%	-7%	0%	-1%	nt	nt	nt	nt	nt
O=C(O)c1ccc(O)c2ncc(N3CCOCC3)cc12	4%	nt	nt	nt	nt	nt	nt	nt	nt
Cn1nnnc1SCCNCc1cc(Br)ccc1OCc1ccccc1Cl	-1%	-16%	16µM*	?	?	?	-24%	-21%	?
Cc1nnc(N2CCC(C(=O)N3CCCCC3)CC2)c2nn(-c3ccc(Cl)cc3)c(C)c12	2%	-2%	19µM*	?	-6%	5%	-2%	-9%	?
O=C(CCCCCCC(=O)Nc1cccnc1)NO	-19%	nt	nt	nt	nt	nt	nt	nt	nt
Cc1ccc(CS(=O)(=O)c2ncc(Cl)c(C(=O)Nc3nc4ccc(F)cc4s3)n2)cc1	-9%	-1%	5.4µM*	?	-11%	?	7%	?	16µM*	PMP22 prot conf=?
COc1ccc(Nc2c3c(nc4ccc(NC(=O)c5cc(Cl)ccc5OC)cc24)CCCC3)cc1OC	?	0%	4.7µM*	?	-13%	-2%	12%	14µM*	9.7µM*
COc1ccc(C)cc1NC(=O)Cn1c(=O)cc(C)c2c(C)nn(C)c21	1%	-3%	7.6µM*	-13%	-3%	0%	1%	-14%	?
Cc1c(C(=O)NCc2cccc(Cl)c2)sc2nc[nH]c(=O)c12	6%	-14%	?	-4%	?	-18%	-1%	?	13%
Cn1c(=O)n(-c2ccc3c(c2)OCO3)c2nc(-c3ccc(Cl)cc3)nc(C(N)=O)c21	i	-2%	?	23%	-4%	-1%	4%	-9%	-27%
COc1ccc(C(=O)CC2(O)C(=O)N(Cc3ccccc3Cl)c3ccccc32)cc1 (stereo not drawn)	i	?	?	-24%	nt	nt	nt	nt	nt
CC(=O)N1CCN(c2ccc(OCc3nn(C)c(C)c3-c3cccc4c(CCCOc5cc(C)c(Cl)c(C)c5)c(C(=O)O)n(Cc5cccnc5)c34)cc2)CC1	19%	nt	nt	nt	nt	nt	nt	nt	nt
CCc1ccc(CNC(=O)C2CCCN(c3nnc(C)c4c(C)n(-c5ccc(OC)cc5)nc34)C2)cc1 (stereo not drawn)	?	-1%	?	?	nt	nt	nt	nt	nt
NC(=O)c1cccc2cn(-c3ccc([C@@H]4CCCNC4)cc3)nc12	-9%	nt	nt	nt	nt	nt	nt	nt	nt
CCOc1ccc(NC(=O)Cn2c(=O)n(Cc3ccc4c(c3)OCO4)c(=O)c3ccc(C(=O)NC4CCCCC4)cc32)cc1	i	0%	17µM*	1%	4%	10%	0%	?	13µM*
CCc1ccc(CNc2ncc(-c3cccc(OC)c3)n2C)cc1	5.6µM*	13µM*	?	?	-9%	-7%	-10%	?	?
c1ccc2c(Oc3nc(Nc4ccc(N5CCOCC5)cc4)c4ncn(C5CCCCC5)c4n3)cccc2c1	-11%	nt	nt	nt	nt	nt	nt	nt	nt
